# Paper PMC7862700, “An all-to-all approach to the identification of sequence-specific readers for epigenetic DNA modifications on cytosine”
# Experiments:
# Assay in all cases: DAPPL (digital affinity profiling via proximity ligation, sequencing); 10 mM Tris-HCl pH 7.5, 50 mM NaCl, 1 mM DTT, 4% glycerol, room temperature, 30 min; GST-TFs on glutathione beads, 16-mer random dsDNA library, 0.1% formaldehyde crosslink after washing; high values mean tight binding
# [1] = target: T1, FLI1 (Homo sapiens, UniProt Q01543 1-452); settings: protein: recombinant; tags: N-terminal GST; dsDNA, one strand shown
# T1 sequence: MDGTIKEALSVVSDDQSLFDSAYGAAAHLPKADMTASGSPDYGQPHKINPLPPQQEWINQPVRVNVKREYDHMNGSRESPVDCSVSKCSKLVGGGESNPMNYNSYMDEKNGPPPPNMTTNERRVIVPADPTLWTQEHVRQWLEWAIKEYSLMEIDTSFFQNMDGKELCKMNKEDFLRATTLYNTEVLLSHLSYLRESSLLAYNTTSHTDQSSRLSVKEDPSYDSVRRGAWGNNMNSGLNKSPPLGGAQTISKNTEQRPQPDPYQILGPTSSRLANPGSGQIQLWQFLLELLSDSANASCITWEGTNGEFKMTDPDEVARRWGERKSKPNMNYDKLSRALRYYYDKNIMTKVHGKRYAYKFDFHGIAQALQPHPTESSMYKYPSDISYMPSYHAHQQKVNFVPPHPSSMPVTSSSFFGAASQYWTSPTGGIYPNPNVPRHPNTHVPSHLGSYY
# Method in brief: (§1)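 Each value of binding signal is a hexamer's read frequency for a factor divided by the same hexamer's frequency in the tag-only sample. Barcoded, bead-captured GST fusions of human transcription factors made in yeast were pooled with that sample and incubated with 200 nmole of a random double-stranded 16-mer DNA library in Tris/NaCl/DTT/glycerol buffer at room temperature for 30 min. Washing, 0.1% formaldehyde crosslinking, proximity ligation, PCR and Illumina NextSeq500 sequencing followed.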
# [2] = target: T2, ELK1 (Homo sapiens, UniProt P19419 1-428); settings: protein: recombinant; tags: N-terminal GST; dsDNA, one strand shown
# T2 sequence: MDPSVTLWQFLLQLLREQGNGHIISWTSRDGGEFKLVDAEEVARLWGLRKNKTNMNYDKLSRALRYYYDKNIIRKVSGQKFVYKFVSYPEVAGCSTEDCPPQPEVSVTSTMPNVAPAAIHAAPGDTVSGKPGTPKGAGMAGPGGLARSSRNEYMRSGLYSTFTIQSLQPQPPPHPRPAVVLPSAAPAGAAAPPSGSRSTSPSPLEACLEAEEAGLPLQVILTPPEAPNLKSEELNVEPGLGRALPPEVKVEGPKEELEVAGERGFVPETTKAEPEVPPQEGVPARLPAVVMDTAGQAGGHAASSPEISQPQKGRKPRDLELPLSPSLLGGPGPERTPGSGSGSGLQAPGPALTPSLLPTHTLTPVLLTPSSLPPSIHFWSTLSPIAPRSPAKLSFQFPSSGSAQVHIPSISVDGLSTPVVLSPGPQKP
# Method in brief: as §1
# [3] = target: T3, GABPA (Homo sapiens, UniProt Q06546 1-454); settings: protein: recombinant; tags: N-terminal GST; dsDNA, one strand shown
# T3 sequence: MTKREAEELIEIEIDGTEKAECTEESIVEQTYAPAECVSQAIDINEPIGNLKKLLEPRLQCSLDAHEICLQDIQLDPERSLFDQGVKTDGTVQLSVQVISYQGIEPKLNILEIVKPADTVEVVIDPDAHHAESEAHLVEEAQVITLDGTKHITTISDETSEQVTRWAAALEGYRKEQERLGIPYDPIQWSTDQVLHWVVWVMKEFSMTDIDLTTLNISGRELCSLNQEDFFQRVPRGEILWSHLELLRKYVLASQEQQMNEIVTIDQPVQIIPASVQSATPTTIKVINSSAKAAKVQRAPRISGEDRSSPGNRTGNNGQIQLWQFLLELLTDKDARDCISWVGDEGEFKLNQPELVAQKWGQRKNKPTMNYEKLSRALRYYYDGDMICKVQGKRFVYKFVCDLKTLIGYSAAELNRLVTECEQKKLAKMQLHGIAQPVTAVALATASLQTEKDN
# Method in brief: as §1
# [4] = target: T4, ERG (Homo sapiens, UniProt P11308 1-479); settings: protein: recombinant; tags: N-terminal GST; dsDNA, one strand shown
# T4 sequence: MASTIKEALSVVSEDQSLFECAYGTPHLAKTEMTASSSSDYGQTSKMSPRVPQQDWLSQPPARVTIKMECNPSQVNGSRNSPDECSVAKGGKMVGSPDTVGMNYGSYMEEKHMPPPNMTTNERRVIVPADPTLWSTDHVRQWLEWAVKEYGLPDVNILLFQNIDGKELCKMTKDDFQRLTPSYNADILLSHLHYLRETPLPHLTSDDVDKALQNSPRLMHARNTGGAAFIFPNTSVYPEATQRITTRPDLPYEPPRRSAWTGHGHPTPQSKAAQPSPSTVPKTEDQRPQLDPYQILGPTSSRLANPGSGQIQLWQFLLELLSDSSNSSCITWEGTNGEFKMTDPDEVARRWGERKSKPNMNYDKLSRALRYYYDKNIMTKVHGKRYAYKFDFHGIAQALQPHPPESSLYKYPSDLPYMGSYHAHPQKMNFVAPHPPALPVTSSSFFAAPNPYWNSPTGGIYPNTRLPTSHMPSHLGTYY
# Method in brief: as §1
# [5] = target: ELF1 (Homo sapiens, UniProt P32519 1-619); settings: protein: recombinant; tags: N-terminal GST; dsDNA, one strand shown
# Method in brief: as §1
# [6] = target: T5, EHF (Homo sapiens, UniProt Q9NZC4 1-300); settings: protein: recombinant; tags: N-terminal GST; dsDNA, one strand shown
# T5 sequence: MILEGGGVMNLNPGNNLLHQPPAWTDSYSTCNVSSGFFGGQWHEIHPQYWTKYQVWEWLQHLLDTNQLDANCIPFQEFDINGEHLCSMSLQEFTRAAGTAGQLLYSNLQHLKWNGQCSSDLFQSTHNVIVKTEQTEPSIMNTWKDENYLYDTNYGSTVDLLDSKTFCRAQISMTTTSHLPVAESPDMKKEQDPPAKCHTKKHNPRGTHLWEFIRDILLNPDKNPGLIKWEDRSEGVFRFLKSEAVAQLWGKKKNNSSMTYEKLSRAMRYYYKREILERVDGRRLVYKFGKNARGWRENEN
# Method in brief: as §1
# [7] = target: SPI1 (Homo sapiens, UniProt P17947 1-270); settings: protein: recombinant; tags: N-terminal GST; dsDNA, one strand shown
# Method in brief: as §1
# [8] = target: SPIB (Homo sapiens, UniProt Q01892 1-262); settings: protein: recombinant; tags: N-terminal GST; dsDNA, one strand shown
# Method in brief: as §1
# [9] = target: T6, ELK3 (Homo sapiens, UniProt P41970 1-407); settings: protein: recombinant; tags: N-terminal GST; dsDNA, one strand shown
# T6 sequence: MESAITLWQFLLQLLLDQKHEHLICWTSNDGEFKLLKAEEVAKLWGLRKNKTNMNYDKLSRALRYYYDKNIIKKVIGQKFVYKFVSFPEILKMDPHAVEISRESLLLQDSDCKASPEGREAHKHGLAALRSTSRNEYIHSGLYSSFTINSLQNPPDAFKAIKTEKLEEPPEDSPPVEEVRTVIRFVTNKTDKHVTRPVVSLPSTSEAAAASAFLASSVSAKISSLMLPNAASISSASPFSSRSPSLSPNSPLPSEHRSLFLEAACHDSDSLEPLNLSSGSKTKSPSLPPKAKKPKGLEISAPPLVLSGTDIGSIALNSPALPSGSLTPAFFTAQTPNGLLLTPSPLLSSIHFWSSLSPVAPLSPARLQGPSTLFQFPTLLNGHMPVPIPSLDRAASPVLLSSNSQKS
# Method in brief: as §1
# [10] = target: T7, FEV (Homo sapiens, UniProt Q99581 1-238); settings: protein: recombinant; tags: N-terminal GST; dsDNA, one strand shown
# T7 sequence: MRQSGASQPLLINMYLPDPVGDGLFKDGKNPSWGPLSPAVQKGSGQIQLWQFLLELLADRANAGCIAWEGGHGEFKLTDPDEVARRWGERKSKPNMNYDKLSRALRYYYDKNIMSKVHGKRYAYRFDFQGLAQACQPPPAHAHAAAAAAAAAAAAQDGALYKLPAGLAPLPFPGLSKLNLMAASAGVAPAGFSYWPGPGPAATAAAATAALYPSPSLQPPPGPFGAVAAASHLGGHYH
# Method in brief: as §1
# [11] = target: ETV5 (Homo sapiens, UniProt P41161 1-510); settings: protein: recombinant; tags: N-terminal GST; dsDNA, one strand shown
# Method in brief: as §1
# [12] = target: HSF1 (Homo sapiens, UniProt Q00613 1-529); settings: protein: recombinant; tags: N-terminal GST; chain copies: 3; dsDNA, one strand shown
# Method in brief: as §1
# [13] = target: T8, SPIC (Homo sapiens, UniProt Q8N5J4 1-248); settings: protein: recombinant; tags: N-terminal GST; dsDNA, one strand shown
# T8 sequence: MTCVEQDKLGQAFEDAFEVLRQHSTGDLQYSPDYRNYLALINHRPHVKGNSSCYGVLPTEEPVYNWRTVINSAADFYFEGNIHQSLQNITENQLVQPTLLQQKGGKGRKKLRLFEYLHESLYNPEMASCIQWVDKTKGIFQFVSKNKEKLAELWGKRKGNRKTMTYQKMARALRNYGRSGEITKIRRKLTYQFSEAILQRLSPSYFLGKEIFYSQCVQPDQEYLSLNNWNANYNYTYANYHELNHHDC
# Method in brief: as §1
# [14] = target: ELF4 (Homo sapiens, UniProt Q99607 1-663); settings: protein: recombinant; tags: N-terminal GST; dsDNA, one strand shown
# Method in brief: as §1
# [15] = target: T9, ELK4 (Homo sapiens, UniProt P28324-2 1-405); settings: protein: recombinant; tags: N-terminal GST; dsDNA, one strand shown
# T9 sequence: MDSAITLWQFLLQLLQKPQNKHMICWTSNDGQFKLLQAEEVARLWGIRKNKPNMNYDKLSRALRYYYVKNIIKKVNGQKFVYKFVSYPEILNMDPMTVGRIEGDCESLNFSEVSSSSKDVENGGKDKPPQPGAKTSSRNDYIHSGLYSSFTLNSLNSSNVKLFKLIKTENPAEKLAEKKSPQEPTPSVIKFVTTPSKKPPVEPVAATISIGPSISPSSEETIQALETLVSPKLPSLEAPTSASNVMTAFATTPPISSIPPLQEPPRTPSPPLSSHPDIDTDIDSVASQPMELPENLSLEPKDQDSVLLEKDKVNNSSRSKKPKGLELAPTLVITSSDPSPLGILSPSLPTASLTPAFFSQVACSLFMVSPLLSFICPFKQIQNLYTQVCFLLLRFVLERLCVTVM
# Method in brief: as §1
# [16] = target: T10, ETV2 (Homo sapiens, UniProt O00321 1-342); settings: protein: recombinant; tags: N-terminal GST; dsDNA, one strand shown
# T10 sequence: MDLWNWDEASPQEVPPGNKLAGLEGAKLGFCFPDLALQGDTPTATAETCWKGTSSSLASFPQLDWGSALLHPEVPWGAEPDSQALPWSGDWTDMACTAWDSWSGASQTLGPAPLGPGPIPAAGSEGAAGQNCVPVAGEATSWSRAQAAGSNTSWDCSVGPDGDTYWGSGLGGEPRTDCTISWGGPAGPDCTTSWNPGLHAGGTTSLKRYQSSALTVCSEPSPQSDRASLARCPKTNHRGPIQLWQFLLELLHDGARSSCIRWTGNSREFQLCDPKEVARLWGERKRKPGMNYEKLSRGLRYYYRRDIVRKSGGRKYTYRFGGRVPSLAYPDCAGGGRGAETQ
# Method in brief: as §1
# [17] = target: T11, ELF3 (Homo sapiens, UniProt P78545 1-371); settings: protein: recombinant; tags: N-terminal GST; dsDNA, one strand shown
# T11 sequence: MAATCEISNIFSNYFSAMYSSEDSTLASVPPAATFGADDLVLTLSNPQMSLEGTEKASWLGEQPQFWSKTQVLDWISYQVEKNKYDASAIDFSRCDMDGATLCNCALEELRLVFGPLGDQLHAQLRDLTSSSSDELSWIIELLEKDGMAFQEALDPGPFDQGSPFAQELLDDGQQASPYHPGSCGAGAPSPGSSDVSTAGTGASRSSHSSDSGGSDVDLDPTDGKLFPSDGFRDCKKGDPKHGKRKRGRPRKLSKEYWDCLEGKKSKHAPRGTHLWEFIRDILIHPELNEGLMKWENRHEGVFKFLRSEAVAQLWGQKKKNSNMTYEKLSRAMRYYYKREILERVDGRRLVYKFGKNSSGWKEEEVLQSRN
# Method in brief: as §1
# [18] = target: CRX (Homo sapiens, UniProt O43186 1-299); settings: protein: recombinant; tags: N-terminal GST; dsDNA, one strand shown
# Method in brief: as §1
# [19] = target: ETV1 (Homo sapiens, UniProt P50549 1-477); settings: protein: recombinant; tags: N-terminal GST; dsDNA, one strand shown
# Method in brief: as §1
# HSF1, sequence (Q00613 whole entry): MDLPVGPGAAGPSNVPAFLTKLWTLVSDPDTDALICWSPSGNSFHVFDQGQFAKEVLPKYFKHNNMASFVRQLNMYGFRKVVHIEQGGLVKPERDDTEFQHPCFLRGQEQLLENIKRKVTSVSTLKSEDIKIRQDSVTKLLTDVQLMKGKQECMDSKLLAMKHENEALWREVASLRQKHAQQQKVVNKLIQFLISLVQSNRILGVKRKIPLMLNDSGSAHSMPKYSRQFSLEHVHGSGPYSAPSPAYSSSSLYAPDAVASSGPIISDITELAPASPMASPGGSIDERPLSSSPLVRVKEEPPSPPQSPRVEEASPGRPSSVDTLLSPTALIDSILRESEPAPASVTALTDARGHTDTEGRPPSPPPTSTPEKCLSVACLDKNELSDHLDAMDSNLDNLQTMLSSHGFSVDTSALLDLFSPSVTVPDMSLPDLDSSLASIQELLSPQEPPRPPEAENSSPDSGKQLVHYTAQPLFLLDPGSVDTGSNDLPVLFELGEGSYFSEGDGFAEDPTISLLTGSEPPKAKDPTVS
# CRX, sequence (O43186 whole entry): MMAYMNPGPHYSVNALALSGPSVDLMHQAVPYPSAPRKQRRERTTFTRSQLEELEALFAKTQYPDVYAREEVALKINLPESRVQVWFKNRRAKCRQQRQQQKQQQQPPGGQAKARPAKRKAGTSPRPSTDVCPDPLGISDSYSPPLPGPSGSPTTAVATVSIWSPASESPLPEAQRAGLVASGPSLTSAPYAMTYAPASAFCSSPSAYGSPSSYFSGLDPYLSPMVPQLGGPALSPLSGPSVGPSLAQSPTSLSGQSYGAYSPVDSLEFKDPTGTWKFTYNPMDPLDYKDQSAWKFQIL
# ELF1, sequence (P32519 whole entry): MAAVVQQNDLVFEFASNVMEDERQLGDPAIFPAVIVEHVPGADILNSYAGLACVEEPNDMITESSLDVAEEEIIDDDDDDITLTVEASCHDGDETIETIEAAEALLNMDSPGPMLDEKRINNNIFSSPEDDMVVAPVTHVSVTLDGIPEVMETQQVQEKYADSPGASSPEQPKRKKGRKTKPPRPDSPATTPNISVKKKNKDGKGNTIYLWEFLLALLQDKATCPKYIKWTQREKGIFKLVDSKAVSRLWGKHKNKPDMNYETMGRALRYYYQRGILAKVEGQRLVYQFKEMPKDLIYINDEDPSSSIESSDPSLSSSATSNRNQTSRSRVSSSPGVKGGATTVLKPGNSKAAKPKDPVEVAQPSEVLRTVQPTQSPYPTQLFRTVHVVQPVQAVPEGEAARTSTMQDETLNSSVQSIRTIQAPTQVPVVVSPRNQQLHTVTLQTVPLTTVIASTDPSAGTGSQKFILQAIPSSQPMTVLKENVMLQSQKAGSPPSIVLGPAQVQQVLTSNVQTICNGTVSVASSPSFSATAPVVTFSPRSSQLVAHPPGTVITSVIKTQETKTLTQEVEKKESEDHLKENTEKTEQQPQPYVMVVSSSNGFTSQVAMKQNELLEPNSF
# SPIB, sequence (Q01892 whole entry): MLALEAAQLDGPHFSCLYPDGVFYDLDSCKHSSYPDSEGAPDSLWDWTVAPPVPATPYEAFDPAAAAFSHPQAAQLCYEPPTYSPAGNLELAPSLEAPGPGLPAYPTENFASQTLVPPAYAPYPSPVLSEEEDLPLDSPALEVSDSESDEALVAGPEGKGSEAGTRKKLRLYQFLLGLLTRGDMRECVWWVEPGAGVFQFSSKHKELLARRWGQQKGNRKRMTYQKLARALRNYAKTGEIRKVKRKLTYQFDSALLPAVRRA
# ETV5, sequence (P41161 whole entry): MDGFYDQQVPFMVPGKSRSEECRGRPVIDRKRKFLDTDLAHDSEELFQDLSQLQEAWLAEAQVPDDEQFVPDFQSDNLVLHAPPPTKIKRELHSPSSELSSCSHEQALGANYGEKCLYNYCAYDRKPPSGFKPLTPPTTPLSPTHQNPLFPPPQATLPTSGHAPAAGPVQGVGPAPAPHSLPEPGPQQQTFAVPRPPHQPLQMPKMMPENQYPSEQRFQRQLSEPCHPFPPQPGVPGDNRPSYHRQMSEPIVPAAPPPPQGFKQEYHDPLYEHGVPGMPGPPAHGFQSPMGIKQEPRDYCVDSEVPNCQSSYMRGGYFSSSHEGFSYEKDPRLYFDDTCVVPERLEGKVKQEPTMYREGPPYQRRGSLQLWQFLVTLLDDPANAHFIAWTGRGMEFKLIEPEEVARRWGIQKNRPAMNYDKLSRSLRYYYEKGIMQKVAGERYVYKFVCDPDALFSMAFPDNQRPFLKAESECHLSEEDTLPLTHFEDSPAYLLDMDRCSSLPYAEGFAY
# ELF4, sequence (Q99607 whole entry): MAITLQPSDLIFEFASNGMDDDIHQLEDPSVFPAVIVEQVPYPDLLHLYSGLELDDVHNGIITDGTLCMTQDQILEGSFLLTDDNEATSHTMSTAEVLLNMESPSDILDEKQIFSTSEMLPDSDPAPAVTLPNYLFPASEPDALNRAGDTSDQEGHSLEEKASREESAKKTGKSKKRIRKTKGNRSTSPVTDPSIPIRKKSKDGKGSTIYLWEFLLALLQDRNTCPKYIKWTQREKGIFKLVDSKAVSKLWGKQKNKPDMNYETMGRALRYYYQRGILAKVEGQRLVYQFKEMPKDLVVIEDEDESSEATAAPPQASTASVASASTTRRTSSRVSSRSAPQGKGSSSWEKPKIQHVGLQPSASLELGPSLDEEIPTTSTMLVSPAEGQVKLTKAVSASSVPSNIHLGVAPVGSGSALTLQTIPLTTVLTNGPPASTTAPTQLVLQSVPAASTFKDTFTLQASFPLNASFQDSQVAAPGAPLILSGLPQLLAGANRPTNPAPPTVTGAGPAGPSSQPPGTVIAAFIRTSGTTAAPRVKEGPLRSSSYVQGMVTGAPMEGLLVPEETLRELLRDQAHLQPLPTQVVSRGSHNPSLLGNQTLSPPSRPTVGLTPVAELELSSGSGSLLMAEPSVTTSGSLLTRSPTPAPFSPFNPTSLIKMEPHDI
# ETV1, sequence (P50549 whole entry): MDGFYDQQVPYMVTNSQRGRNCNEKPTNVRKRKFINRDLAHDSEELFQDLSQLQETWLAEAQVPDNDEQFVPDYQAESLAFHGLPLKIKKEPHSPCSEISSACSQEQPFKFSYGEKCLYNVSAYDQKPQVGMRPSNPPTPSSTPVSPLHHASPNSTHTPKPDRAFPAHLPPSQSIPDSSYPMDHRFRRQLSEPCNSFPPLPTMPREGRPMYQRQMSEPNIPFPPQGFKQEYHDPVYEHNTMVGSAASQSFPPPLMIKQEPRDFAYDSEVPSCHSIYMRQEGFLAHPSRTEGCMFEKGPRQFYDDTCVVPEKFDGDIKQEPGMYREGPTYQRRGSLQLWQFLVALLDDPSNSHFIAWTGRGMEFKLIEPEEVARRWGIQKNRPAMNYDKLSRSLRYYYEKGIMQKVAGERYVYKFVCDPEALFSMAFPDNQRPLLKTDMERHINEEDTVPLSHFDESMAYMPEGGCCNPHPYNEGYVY
sequence,measurement,setting,value
TATATG,binding signal,[1],"1.28 fold enrichment (6-mer frequency, TF over GST control)"
same,binding signal,[2],"1.38 fold enrichment (6-mer frequency, TF over GST control)"
same,binding signal,[3],"1.3 fold enrichment (6-mer frequency, TF over GST control)"
same,binding signal,[4],"1.36 fold enrichment (6-mer frequency, TF over GST control)"
same,binding signal,[5],"1.43 fold enrichment (6-mer frequency, TF over GST control)"
same,binding signal,[6],"1.34 fold enrichment (6-mer frequency, TF over GST control)"
same,binding signal,[7],"1.41 fold enrichment (6-mer frequency, TF over GST control)"
same,binding signal,[8],"1.36 fold enrichment (6-mer frequency, TF over GST control)"
same,binding signal,[9],"1.38 fold enrichment (6-mer frequency, TF over GST control)"
same,binding signal,[10],"1.33 fold enrichment (6-mer frequency, TF over GST control)"
same,binding signal,[11],"1.34 fold enrichment (6-mer frequency, TF over GST control)"
same,binding signal,[12],"1.28 fold enrichment (6-mer frequency, TF over GST control)"
same,binding signal,[13],"1.47 fold enrichment (6-mer frequency, TF over GST control)"
same,binding signal,[14],"1.31 fold enrichment (6-mer frequency, TF over GST control)"
same,binding signal,[15],"1.65 fold enrichment (6-mer frequency, TF over GST control)"
same,binding signal,[16],"1.25 fold enrichment (6-mer frequency, TF over GST control)"
same,binding signal,[17],"1.46 fold enrichment (6-mer frequency, TF over GST control)"
same,binding signal,[18],"1.44 fold enrichment (6-mer frequency, TF over GST control)"
same,binding signal,[19],"1.33 fold enrichment (6-mer frequency, TF over GST control)"
